Data reported in PubChem BioAssay AID624391 (National Center for Advancing Translational Sciences (NCATS), 2012).
Active and inactive are the calls of the source. Calls follow the shape of the dose curve; as a rule, active = well fitted curve in the direction sought with a large enough effect; inactive = no such curve, though single readings can be large or run the other way.

Molecular target: Pyruvate kinase PKM (Homo sapiens) (UniProt P14618)
Assay: qHTS for Activators of Human Muscle Isoform 2 Pyruvate Kinase: Extended Characterization for Probe 2
Conditions: purified hPK-M2, Kinase-Glo ATP luminescence, 1 h
Protocol: Human pyruvate kinase muscle 2 (hPK-M2) enzyme was supplied as a highly purified (>95% pure) preparation from Harvard Medical School and assayed for its ability to generate ATP from ADP using phosphoenolpyruvate (PEP) as a substrate. ATP generation was detected in a coupled reaction by luciferase-mediated luminescence, an ATP-dependent process. […] The enzyme was assayed at an intermediate level of activity to screen for both inhibitors and activators. NIH Chemical Genomics Center [NCGC] NIH Molecular Libraries Probe Centers Network [MLPCN] MLPCN Grant: MH085679 Assay Submitter (PI): Matthew G. Vander Heiden, Harvard Medical School
Three uL of substrate mix (at r.t.) in assay buffer (50 mM Imidazole pH7.2, 50 mM KCl, 7 mM MgCl2, 0.01% Tween 20, 0.05% BSA) was dispensed into white solid bottom 1,536 well microtiter plates so that the final concentrations of substrates in the assay were 0.1 mM ADP and 0.5 mM PEP. 23 nL of compound were delivered by a pin tool and 1 uL of enzyme mix (final concentration of 0.1 nM) in assay buffer (4 degree Celsius) was added. Plates were incubated at room temperature for 1 hour. Two uL of detection mix (Kinase-Glo, Promega; at 4 degree Celsius protected from light) was added and luminescence read by a ViewLux (Perkin Elmer) at 1 second exposure/plate. Data were normalized to the uninhibited (column 3) and AC100 inhibition (no enzyme in column 2). To monitor activation, the first column contained a titration of the activator, NCGC00031955-03 (16-point 1:2 dilutions in duplicate starting at 57 uM) and the first 16 rows of column 4 contained 57 uM of NCGC00031955-03.

Sequence of Pyruvate kinase PKM (Homo sapiens) (P14618 whole entry, looked up, canonical isoform): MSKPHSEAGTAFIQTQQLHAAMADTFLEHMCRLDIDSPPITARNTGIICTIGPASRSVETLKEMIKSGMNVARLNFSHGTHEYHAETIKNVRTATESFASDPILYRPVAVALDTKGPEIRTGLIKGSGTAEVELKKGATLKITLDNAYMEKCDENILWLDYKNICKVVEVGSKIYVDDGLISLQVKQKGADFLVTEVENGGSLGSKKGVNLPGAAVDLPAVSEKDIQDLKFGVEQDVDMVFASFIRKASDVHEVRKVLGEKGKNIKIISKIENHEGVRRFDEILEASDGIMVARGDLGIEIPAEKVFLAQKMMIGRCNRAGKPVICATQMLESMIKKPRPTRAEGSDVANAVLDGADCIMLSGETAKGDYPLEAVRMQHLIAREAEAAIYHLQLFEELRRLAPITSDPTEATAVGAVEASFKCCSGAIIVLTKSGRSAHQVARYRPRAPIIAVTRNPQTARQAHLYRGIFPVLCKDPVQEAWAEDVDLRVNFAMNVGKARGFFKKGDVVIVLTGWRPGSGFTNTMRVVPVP

Potency, active:
Cc1ccc(NS(=O)(=O)c2ccc3c(c2)CCC(=O)N3)cc1C 163 nM
O=S(=O)(c1ccc2c(c1)OCCO2)N1CCN(S(=O)(=O)c2c(F)cccc2F)CC1 81.9 nM
COc1cccc(Cn2ncc3c4sc(S(C)=O)cc4n(C)c3c2=O)c1 (stereo not drawn) 73 nM
